In PubChem BioAssay (Tox21):
Records with an inconclusive call do not appear. Active and inactive are the calls of the source. Unless noted, calls come from the whole dose curve; as a rule, active = well fitted curve in the direction sought with a large enough effect in the repeat runs; inconclusive = weak or mixed curves; inactive = no such curve, though single readings can be large; an effect the other way counts as inactive or inconclusive.

Columns and labels:
[1] = target: Estrogen receptor (Homo sapiens) (UniProt P03372); assay: qHTS assay to identify small molecule antagonists of the estrogen receptor alpha (ER-alpha) signaling pathway using the BG1 cell line in the presence of 0.1 nM 17-beta-estradiol (AID 1259244); note: nearly all actives have a fitted effect of over 50% in size; note: potency is the fitted concentration of half-maximal effect
How it was run: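 Luminescence after ONE-Glo (30 min, room temperature) measured ERE-luciferase activity in VM7Luc4E2 cells treated 22 h with compound and 0.1 nM final 17beta-estradiol as stimulator.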

[2] = qHTS assay to identify small molecule HDAC inhibitors (AID 1259364); note: potency is the fitted concentration of half-maximal effect;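 note: wild-type HCT-116 cells with endogenous class I/II HDAC activity; nearly all actives have a fitted effect of over 45% in size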; for activity change, negative = inhibition: top concentration of the series differs between compounds
How it was run: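 HCT-116 (wild type), 1,500 cells/well, overnight; compound 2 hr 37C 5% CO2; HDAC-Glo I/II reagent 30 min RT; luminescence readout.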

[3] = qHTS assay to identify small molecule HDAC inhibitors - cell viability counter screen (AID 1259365); note: series mostly up to about 92 µM; nearly all actives have a fitted effect of over 50% in size
How it was run: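 Following a 2hr exposure of overnight-plated wild-type HCT-116 cells to DMSO-delivered compounds, CellTiter-Glo was added and luminescence recorded after 30min at room temperature.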

[4] = qHTS assay to identify small molecule agonists of the sonic hedgehog signaling (Shh) pathway - cell viability counter screen (AID 1259366); note: nearly all actives have a fitted effect of over 50% in size; note: potency is the fitted concentration of half-maximal effect
How it was run: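 After a 4hr attachment at 37C, NIH/3T3 cells bearing an integrated Gli1-driven luciferase reporter were dosed with compounds. Treatment lasted 24hr, with the final hour including CellTiter-Fluor for a fluorescence viability measurement.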

[5] = qHTS assay to identify small molecule antagonists of the sonic hedgehog signaling (Shh) pathway - cell viability counter screen (AID 1259367); note: nearly all actives have a fitted effect of over 55% in size; note: potency is the fitted concentration of half-maximal effect
How it was run: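 Cytotoxicity was assessed in parallel with Shh reporter activity by measuring live-cell protease fluorescence (CellTiter-Fluor) in NIH/3T3 cells stably carrying Gli1-Luc, treated with compound under conditioned medium stimulation for 23 hr plus 1 hr reagent incubation.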

[6] = qHTS assay to identify small molecule agonists of the sonic hedgehog signaling (Shh) pathway (AID 1259368; calls by dose curve;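 note: NIH/3T3-derived 3T3Gli1-Luc cells carrying a stable Gli1-driven firefly luciferase reporter; series mostly up to about 92 µM; nearly all actives have a fitted effect of over 15% in size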)
How it was run: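 Read-out: firefly luciferase luminescence from a Gli1 response element reporter stably integrated in NIH/3T3-derived 3T3Gli1-Luc cells, measured 30 min at room temperature after reagent addition. Compound exposure lasted 24 hr at 37 C, 5% CO2.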

[7] = qHTS assay to identify small molecule antagonists of the sonic hedgehog signaling (Shh) pathway (AID 1259369; calls by dose curve; note: nearly all actives have a fitted effect of over 45% in size; note: potency is the fitted concentration of half-maximal effect)
How it was run: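 Luminescence readout: firefly Luc under Gli1 response element in 3T3Gli1-Luc cells (NIH/3T3 clone). Antagonist mode, stimulation by conditioned medium; compound exposure 24hr at 37 C, 5% CO2.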

[8] = target: Estrogen receptor beta (Homo sapiens) (UniProt Q92731); assay: qHTS assay to identify small molecule agonists of the estrogen receptor beta (ER-beta) signaling pathway (AID 1259377; active = well fitted activation curve with a large enough effect in the signal ratio in the repeat runs, not every such curve was filed as active; the % refers to the signal ratio)
How it was run: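 In HEK293T cells bearing a UAS-beta-lactamase reporter under ER-beta control, DMSO-delivered compounds were incubated for 16 hr at 37C. Activity was detected as fluorescence 2 hours after LiveBLAzer B/G FRET substrate addition.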
% is set by controls: 0 for no effect and ±100 for the full control effect.

Sequence of Estrogen receptor (Homo sapiens) (P03372 whole entry, looked up): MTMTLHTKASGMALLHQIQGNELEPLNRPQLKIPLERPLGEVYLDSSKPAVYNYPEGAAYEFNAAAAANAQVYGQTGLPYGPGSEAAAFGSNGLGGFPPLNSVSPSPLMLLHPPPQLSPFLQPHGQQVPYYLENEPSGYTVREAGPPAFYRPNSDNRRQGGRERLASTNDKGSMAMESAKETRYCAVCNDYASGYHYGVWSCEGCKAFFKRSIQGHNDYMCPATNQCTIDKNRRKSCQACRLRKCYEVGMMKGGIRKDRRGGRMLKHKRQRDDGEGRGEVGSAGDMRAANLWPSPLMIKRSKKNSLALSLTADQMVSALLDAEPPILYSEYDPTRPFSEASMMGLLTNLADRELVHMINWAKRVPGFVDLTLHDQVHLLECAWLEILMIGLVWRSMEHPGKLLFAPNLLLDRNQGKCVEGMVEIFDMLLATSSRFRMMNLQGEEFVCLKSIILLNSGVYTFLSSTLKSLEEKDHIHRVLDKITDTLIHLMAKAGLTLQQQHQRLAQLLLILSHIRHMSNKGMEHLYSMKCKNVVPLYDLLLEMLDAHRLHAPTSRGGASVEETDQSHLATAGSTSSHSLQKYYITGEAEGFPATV
Sequence of Estrogen receptor beta (Homo sapiens) (Q92731 whole entry, looked up): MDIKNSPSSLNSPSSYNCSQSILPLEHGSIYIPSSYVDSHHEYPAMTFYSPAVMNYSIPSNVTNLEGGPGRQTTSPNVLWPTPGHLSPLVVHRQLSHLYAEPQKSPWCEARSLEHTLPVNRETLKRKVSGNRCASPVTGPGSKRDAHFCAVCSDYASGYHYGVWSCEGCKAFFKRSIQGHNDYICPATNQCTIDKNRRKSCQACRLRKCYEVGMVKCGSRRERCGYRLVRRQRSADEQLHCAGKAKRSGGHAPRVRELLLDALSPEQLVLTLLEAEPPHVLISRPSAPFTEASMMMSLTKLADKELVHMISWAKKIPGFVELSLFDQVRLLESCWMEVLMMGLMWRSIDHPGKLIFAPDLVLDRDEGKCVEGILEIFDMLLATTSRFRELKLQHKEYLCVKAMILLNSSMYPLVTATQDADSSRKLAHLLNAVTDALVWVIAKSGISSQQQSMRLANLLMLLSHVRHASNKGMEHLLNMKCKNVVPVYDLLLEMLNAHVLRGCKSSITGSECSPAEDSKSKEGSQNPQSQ

O=C1OC(=O)c2cccc3cccc1c23
inactive: Potency [1] | Potency [2] | Potency [3] | Potency [4] | Potency [5] | Potency [6] | Potency [7] | Potency [8]

CC(C)=CC1CC(C)CCO1 (centres undefined)
inactive: Potency [1] | Potency [2] | Potency [3] | Potency [4] | Potency [5] | Potency [6] | Potency [7] | Potency [8]

Cc1cc(=O)[nH]c(=O)[nH]1
inactive: Potency [1] | Potency [2] | Potency [3] | Potency [4] | Potency [5] | Potency [6] | Potency [7] | Potency [8]

C/C=C/C(=O)Oc1c(CCCCCC(C)C)cc([N+](=O)[O-])cc1[N+](=O)[O-]
inactive: Potency [2] | Potency [3] | Potency [6]
active: Potency [1] 4.33 µM | Potency [4] 61.1 µM | Potency [5] 54.5 µM | Potency [7] 2.17 µM

Cn1cnc2ncnc(N)c21
inactive: Potency [1] | Potency [2] | Potency [3] | Potency [4] | Potency [5] | Potency [6] | Potency [7] | Potency [8]

CC(C)c1ccccc1N
inactive: Potency [1] | Potency [2] | Potency [3] | Potency [4] | Potency [5] | Potency [6] | Potency [7]

Cc1cc(C)c(C=O)c(C)c1
inactive: Potency [1] | Potency [2] | Potency [3] | Potency [4] | Potency [5] | Potency [6] | Potency [7]

CC1(C)C(=O)N(CO)C(=O)N1CO
inactive: Potency [1] | Potency [2] | Potency [3] | Potency [4] | Potency [5] | Potency [6] | Potency [7] | Potency [8]

CCCCCCCC/C=C/CCCOC(C)=O
inactive: Potency [1] | Potency [2] | Potency [3] | Potency [4] | Potency [5] | Potency [6] | Potency [8]
active: Potency [7] 48.6 µM

CCCCCCCCCCCCCc1ccccc1
inactive: Potency [1] | Potency [2] | Potency [3] | Potency [4] | Potency [5] | Potency [6] | Potency [7]

CNC(=S)NN
active: Potency [1] 48.6 µM | Potency [4] 30.6 µM | Potency [5] 17.2 µM | Potency [7] 3.44 µM
inactive: Potency [2] | Potency [3] | Potency [6]

CCc1cccc(C)c1
inactive: Potency [1] | Potency [2] | Potency [3] | Potency [4] | Potency [5] | Potency [6] | Potency [7]

CCCCCCCC/C=C\CCCCCCCC(=O)OCCOC(=O)CCCCCCC/C=C\CCCCCCCC
inactive: Potency [1] | Potency [2] | Potency [3] | Potency [4] | Potency [5] | Potency [6] | Potency [7]

COc1ccc(C#N)cc1
inactive: Potency [1] | Potency [2] | Potency [3] | Potency [4] | Potency [5] | Potency [6] | Potency [7]

C(=C/c1ccccc1)/c1ccccc1
inactive: Potency [1] | Potency [2] | Potency [3] | Potency [4] | Potency [5] | Potency [6] | Potency [7]

CCCCCCCOC(=O)c1ccc(O)cc1
active: Potency [7] 43.3 µM
inactive: Potency [1] | Potency [2] | Potency [3] | Potency [4] | Potency [5] | Potency [6] | Potency [8]

CN(C)CCN1CCOCC1
inactive: Potency [1] | Potency [2] | Potency [3] | Potency [4] | Potency [5] | Potency [6] | Potency [7] | Potency [8]

CCC(C)C(=O)OC (centres undefined)
inactive: Potency [1] | Potency [2] | Potency [3] | Potency [4] | Potency [5] | Potency [6] | Potency [7]

O=C=NCc1cccc(CN=C=O)c1
inactive: activity change, negative = inhibition [1] 2.93% [at 19 µM] | activity change, negative = inhibition [2] 3.12% [at 19 µM] | activity change, negative = cytotoxicity [3] 0.277% [at 19 µM] | viability change, negative = cytotoxic [4] 4.73% [at 19 µM] | viability change, negative = cytotoxic [5] -1.32% [at 19 µM] | activity change [6] -1.18% [at 18.9 µM, active compounds read high] | activity change, negative = inhibition [7] 11.1% [at 19 µM]

CCO[Si](CCCSSSSCCC[Si](OCC)(OCC)OCC)(OCC)OCC
inactive: Potency [1] | Potency [2] | Potency [3] | Potency [4] | Potency [5] | Potency [6] | Potency [7]

CCCCCCCC(C)=O
inactive: Potency [1] | Potency [2] | Potency [3] | Potency [4] | Potency [5] | Potency [6] | Potency [7] | Potency [8]

CC1=CCC(=O)O1
inactive: Potency [1] | Potency [2] | Potency [3] | Potency [4] | Potency [5] | Potency [6] | Potency [7] | Potency [8]

CCN(CC)c1cccc(C)c1
inactive: Potency [1] | Potency [2] | Potency [3] | Potency [4] | Potency [5] | Potency [6] | Potency [7]

CN(C)c1ccc(N=Nc2ccccc2C(=O)O)cc1
active: Potency [2] 8.63 µM | Potency [4] 21.7 µM | Potency [5] 24.3 µM | Potency [7] 2.17 µM
inactive: Potency [1] | Potency [3] | Potency [6] | Potency [8]

OCCC(O)CO (centres undefined)
inactive: Potency [1] | Potency [2] | Potency [3] | Potency [4] | Potency [5] | Potency [6] | Potency [7]

CC(C)=C1CC[C@@H](C)CC1=O
inactive: Potency [1] | Potency [2] | Potency [3] | Potency [4] | Potency [5] | Potency [6] | Potency [7] | Potency [8]
